The text below walks through data of PubChem BioAssay.

A short description of test [1]: inhibitors of TNFa-induced NFkB p65 translocation, primary screen, imaging, HUVEC, MLSMR starter and 10KST1 sets (AID 438;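 active = inhibition above 20% together with a positive visual image hit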;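 note: compound added about 3h40 before a 20 min TNFalpha stimulation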;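 for inhibition: signal is the nuclear over cytoplasmic p65 intensity ratio per well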). The settings on record: HUVEC TNFa-induced p65 nuclear translocation; cell count: measured here: nuclei count (cytotoxicity indicator), at 2.08 µM; inhibition: at 2 µM, stronger effect = higher value, 0% TNFa-plus-vehicle, 100% no-TNFa wells.
Test [2] is described as follows: inhibitors of mutant huntingtin aggregation, primary screen, imaging, exon1htt(103Q)mCFP cells, high-content imaging (AID 483;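 active = visual image review flags a hit and inhibition of aggregation exceeds 20%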;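 note: compound exposure lasted 3 days before fixation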;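 for nuclei count: percent of the per-plate median nuclei count of sample wells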). The settings on record: exon1htt(103Q)mCFP cell line, aggregate imaging, at 2 µM; inhibition of aggregation: stronger effect = higher value; nuclei count: measured here: cell count, toxicity.
A short description of test [3]: inhibitors of E-selectin induction by TNFa, primary screen, imaging, HUVEC, immunofluorescence, MLSMR starter and 10KST1 sets (AID 487).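 For inhibition: signal is fraction of cell area covered by stained E-selectin grains.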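 For nuclei count: 100% = median nuclei count of all wells on the same plate.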 The settings on record: HUVEC TNFalpha-induced E-selectin immunofluorescence imaging, at 2 µM; inhibition: stronger effect = higher value; nuclei count: measured here: cell number, toxicity.
Test [4] has as its target Voltage-gated potassium channel subunit beta-2 (Rattus norvegicus) (UniProt P62483). Description: KvBeta enzyme negative modulators, primary screen, biochemical, NADPH fluorescence (AID 622;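 active = fluorescence slope higher than the sample average by over 3 SD, cut at about -0.22 in these data, passing the limit was not always enough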;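 note: slope of raw intensity against log time taken from 70 to 1610 s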). The settings on record: recombinant KvBeta, 4-cyanobenzaldehyde reduction, at 10 µM, stronger effect = higher value.
For test [5] the target is unchanged. Briefly: KvBeta positive modulators, primary screen, biochemical, NADPH fluorescence (AID 623;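 active = NADPH fluorescence slope more negative than the mean of all samples by about 3 SD, 99.7% confidence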;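 note: fluorescence intensity change per second fitted from 20 to 320 s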). Conditions: Recombinant KvBeta, NADPH fluorescence decrease slope, 10 min; at 10 µM; stronger effect = lower value.
In test [6] the target is Alpha-2C adrenergic receptor (Homo sapiens) (UniProt P18825). Description: modulators of alpha2C/GIRK thallium flux, primary screen, cell-based, HEK293 alpha2C/GIRK1/2 (AID 624;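 active = fluorescence slope after compound addition differing from the mean of all screened samples at 99.7% confidence, in either direction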;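 note: slope of fluorescence ratio to pre-addition baseline per second over 15 to 24 s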). Conditions: thallium flux BTC fluorescence, at 10 µM, actives lie on both sides.
Test [7] can be described thus: inhibitors of Sendai virus-induced IRF3 signaling, primary screen, TLR/RLR signaling modifier project, cell-based, Sendai virus stimulus, luciferase, 10K MLSCN set (AID 602276;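 active = inhibition at or above 50% at 10 µM; inactive = inhibition below 50%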;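 note: firefly luciferase from ISG56 promoter only with Renilla not read in this screen; 0% = Sendai virus plus DMSO and 100% = medium plus DMSO without virus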). Conditions: HEK293 RL24 IRF3 luciferase reporter, at 10 µM, stronger effect = higher value. For orientation: Reporter assays use an easily measured gene product as a stand-in for the process of interest.

Test [8] in a line: inhibitors of poly I:C-induced TLR3 signaling, primary screen, cell-based, poly I:C stimulus, luciferase, 10K MLSCN set (AID 602277;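 active = inhibition of the reporter signal at or above 50%; inactive = inhibition below 50%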). The settings on record: HEK293-TLR3 RL24 IRF3 luciferase reporter, at 10 µM, stronger effect = higher value.

Calls of active or inactive are those of the source.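 Rule for the calls, unless noted: active = visually confirmed hit in the image check and inhibition above 20%; inconclusive = visually confirmed hit but inhibition not above 20%; inactive = no visual hit in the image check.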

Voltage-gated potassium channel subunit beta-2 (Rattus norvegicus), sequence (P62483 whole entry, looked up): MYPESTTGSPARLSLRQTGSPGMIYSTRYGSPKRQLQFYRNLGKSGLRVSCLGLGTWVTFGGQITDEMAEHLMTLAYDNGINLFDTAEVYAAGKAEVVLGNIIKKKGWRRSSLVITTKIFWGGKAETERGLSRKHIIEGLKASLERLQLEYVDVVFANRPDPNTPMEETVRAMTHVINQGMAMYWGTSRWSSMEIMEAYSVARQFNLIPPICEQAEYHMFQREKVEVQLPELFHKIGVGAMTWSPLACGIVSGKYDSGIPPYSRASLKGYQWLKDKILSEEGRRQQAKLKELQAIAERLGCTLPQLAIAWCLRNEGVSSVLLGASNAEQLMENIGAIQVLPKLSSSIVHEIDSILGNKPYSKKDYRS
Alpha-2C adrenergic receptor (Homo sapiens), sequence (P18825 whole entry, looked up): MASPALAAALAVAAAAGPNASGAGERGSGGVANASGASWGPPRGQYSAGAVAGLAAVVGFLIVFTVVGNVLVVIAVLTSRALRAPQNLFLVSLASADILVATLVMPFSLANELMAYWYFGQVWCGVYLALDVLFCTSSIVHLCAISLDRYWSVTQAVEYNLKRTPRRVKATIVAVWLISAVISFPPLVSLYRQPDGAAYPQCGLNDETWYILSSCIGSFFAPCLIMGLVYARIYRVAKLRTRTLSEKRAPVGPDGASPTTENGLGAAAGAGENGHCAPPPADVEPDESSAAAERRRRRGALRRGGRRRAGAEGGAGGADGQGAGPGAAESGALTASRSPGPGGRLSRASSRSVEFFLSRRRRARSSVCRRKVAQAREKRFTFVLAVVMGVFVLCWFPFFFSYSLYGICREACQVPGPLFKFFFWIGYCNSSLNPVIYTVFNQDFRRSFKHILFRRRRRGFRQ

In the case of `COc1ccc(CNC(=O)c2ccc(CN3CCOCC3)cc2)cc1`, the cell count in test [1] turned out to be 645. Also, the inhibition in test [1] was -7.8% (inactive); in test [3], 7.3% (inactive); in test [7] it was 7.5% (inactive); in test [8] it was -5.55% (inactive). Besides, the inhibition of aggregation in test [2] was -5.7% (inactive). The nuclei count worked out at 103% in test [2] and 147% in test [3]. In test [4], the fluorescence slope is -0.472 (inactive). The NADPH fluorescence slope in test [5] was -2.6e-05 (inactive). The slope in test [6] was 0.00567 (inactive).
For `Cc1ccc(N(C(=O)c2ccncc2)C2C=CS(=O)(=O)C2)cc1` (centres undefined), the cell count in test [1] was found to be 816. The inhibition in test [1] was -4% (inactive); in test [3], -56.8% (inactive); in test [7], -4.78% (inactive); in test [8], 24.5% (inactive). Besides, in test [2], the inhibition of aggregation is -5.8% (inactive). The figures for the nuclei count in test [2] and in test [3] were 114% and 117%, respectively. Moreover, the fluorescence slope in test [4] is -0.612 (inactive). Moreover, the NADPH fluorescence slope in test [5] was -2.8e-05 (inactive). Moreover, in test [6], the slope is 0.00723 (inactive).
On to `N#Cc1cnn(Cc2ccc(Cl)cc2)c1N`, for which the cell count in test [1] came to 628. Further, the inhibition is 4.5% (inactive) in test [1], -28.9% (inactive) in test [3], 7.9% (inactive) in test [7] and 25.7% (inactive) in test [8]. Besides, the inhibition of aggregation in test [2] is -3.8% (inactive). Moreover, the nuclei count in test [2] stood at 110%; in test [3], 91.4%. The fluorescence slope in test [4] is -0.466 (inactive). Also, the NADPH fluorescence slope in test [5] was -5.6e-05 (inactive). The slope in test [6] is 0.00625 (inactive).
Take `CNC(=O)NCCN1CCCC1=O`: in test [1], the cell count was 505. Besides, the inhibition in test [1] is 4.5% (inactive); in test [3] it was -83.1% (inactive); in test [7] it was 9.55% (inactive); in test [8], 11.8% (inactive). Also, the inhibition of aggregation in test [2] is -26.4% (inactive). Further, the nuclei count in test [2] turned out to be 111%; in test [3] it was 123%. Further, the fluorescence slope in test [4] is -0.335 (inactive). Also, in test [5], the NADPH fluorescence slope was -3.4e-05 (inactive). Besides, the slope in test [6] was 0.00479 (inactive).
For the molecule `COC(=O)c1ccnc(/C=N/O)c1`, the cell count in test [1] was determined as 715. Besides, the inhibition in test [1] is -2% (inactive); in test [3], 11.2% (inactive); in test [7], 15.5% (inactive); in test [8], 19.8% (inactive). For the same molecule, in test [2], the inhibition of aggregation was -19.8% (inactive). The values for the nuclei count in test [2] and in test [3] were 112% and 108%, respectively. In test [4], the fluorescence slope is -0.578 (inactive). In addition, the NADPH fluorescence slope in test [5] is -2e-05 (inactive). The slope in test [6] is 0.00558 (inactive).
`O=C(CSc1nc2ccccc2nc1SCC(=O)N1CCOCC1)N1CCOCC1`: the cell count in test [1] was 473. The inhibition in test [1] is 7.6% (inactive); in test [3], -239% (inactive); in test [7], 9.88% (inactive); in test [8] it was 27.5% (inactive). The inhibition of aggregation in test [2] is 11.3% (inactive). Besides, the nuclei count amounted to 93.3% in test [2] and 115% in test [3]. Moreover, the fluorescence slope in test [4] was -0.354 (inactive). The NADPH fluorescence slope in test [5] is -4.2e-05 (inactive). The slope in test [6] is 0.00548 (inactive).
On to `COc1ccc(C2(C(=O)Nc3cc(C)on3)CCOCC2)cc1`, for which, in test [1], the cell count stood at 312. Further, the inhibition is 0.4% (inactive) in test [1], -51.8% (inactive) in test [3], 13.8% (inactive) in test [7] and 5.89% (inactive) in test [8]. Also, the inhibition of aggregation in test [2] is 10.1% (inactive). Besides, the nuclei count in test [2] came to 108%; in test [3], 134%. In test [4], the fluorescence slope was -0.388 (inactive). Besides, the NADPH fluorescence slope in test [5] is -4.8e-05 (inactive). In test [6], the slope was 0.00489 (inactive).
For the molecule `CCOC(=O)C1CCN(c2c(NC3CCCCCCC3)c(=O)c2=O)CC1`, in test [1], the cell count worked out at 897. Moreover, the inhibition in test [1] is 2.8% (inactive); in test [3], -53.1% (inactive); in test [7], 9.6% (inactive); in test [8], 32.7% (inactive). In addition, the inhibition of aggregation in test [2] is -6.4% (inactive). Moreover, the nuclei count in test [2] is 103%; in test [3] it was 118%. The fluorescence slope in test [4] was -0.575 (inactive). In test [5], the NADPH fluorescence slope was -4.2e-05 (inactive). The slope in test [6] is 0.00631 (inactive).
In the case of `COc1ccccc1NC(=O)C1(C)Cc2ccccc2C(=O)O1` (centres undefined), in test [1], the cell count came to 640. In addition, the inhibition was 12.4% (inactive) in test [1], 46.9% (inactive) in test [3], -6.71% (inactive) in test [7] and -2.97% (inactive) in test [8]. For the same molecule, the inhibition of aggregation in test [2] is -26.4% (inactive). Also, the nuclei count came out at 119% in test [2] and 106% in test [3]. Moreover, the fluorescence slope in test [4] was -0.584 (inactive). Besides, the NADPH fluorescence slope in test [5] is -3.4e-05 (inactive). Besides, in test [6], the slope is 0.00673 (inactive).
As to `CCn1c(CCC(=O)Nc2nc3c(s2)CCCC3)nc2cc(S(=O)(=O)N(C)C)ccc21`, the cell count in test [1] was 288. Also, the inhibition in test [1] was 1.4% (inactive); in test [3], -54.4% (inactive); in test [7] it was 14.6% (inactive); in test [8], 18.8% (inactive). In addition, the inhibition of aggregation in test [2] was -9% (inactive). The results for the nuclei count in test [2] and in test [3] were 103% and 123%, respectively. In test [4], the fluorescence slope was -0.398 (inactive). Besides, in test [5], the NADPH fluorescence slope is -3e-05 (inactive). The slope in test [6] is 0.00627 (inactive).
`Cc1ccc(C)c2[nH]c(=O)c(CCNC(=O)c3ccc(Br)o3)cc12`: the cell count in test [1] was determined as 327. The inhibition in test [1] was -9.8% (inactive); in test [3], 23.8% (inactive); in test [7] it was -1.8% (inactive); in test [8] it was -1.41% (inactive). Also, the inhibition of aggregation in test [2] is 14.1% (inactive). For the same molecule, the nuclei count in test [2] was determined as 87%; in test [3] it was 97.7%. The fluorescence slope in test [4] is -0.481 (inactive). Besides, the NADPH fluorescence slope in test [5] was -0.000268 (inactive). Moreover, in test [6], the slope was 0.00492 (inactive).
Turning to `CCOc1ccc(NC2c3ccccc3C(=O)N2Cc2ccco2)cc1` (centres undefined), the cell count in test [1] came out at 695. Also, the inhibition in test [1] was -6.7% (inactive); in test [3], -23.8% (inactive); in test [7], -13.3% (inactive); in test [8], -22.8% (inactive). In addition, in test [2], the inhibition of aggregation is 6.4% (inactive). The nuclei count in test [2] came out at 47.6%; in test [3], 91.8%. Besides, the fluorescence slope in test [4] is -0.6 (inactive). Also, the NADPH fluorescence slope in test [5] was 1.5e-05 (inactive). Also, the slope in test [6] is 0.00369 (inactive).
Regarding `COCCn1cc(C(=O)c2ccccc2OCC(=O)Nc2cc(C)on2)cc(C#N)c1=O`, the cell count in test [1] turned out to be 455. Also, the inhibition in test [1] is 5.8% (inactive); in test [3] it was -7% (inactive); in test [7] it was 9.82% (inactive); in test [8], 15.9% (inactive). For the same molecule, the inhibition of aggregation in test [2] was -23.9% (inactive). In addition, the nuclei count in test [2] is 77.9%; in test [3], 97.9%. For the same molecule, the fluorescence slope in test [4] was -0.368 (inactive). Further, the NADPH fluorescence slope in test [5] was 6.2e-06 (inactive). Also, the slope in test [6] is 0.00464 (inactive).
Take `CC(=O)NC(C)C(=O)OCC(=O)Nc1ccc(Br)cc1` (centres undefined): in test [1], the cell count was 436. Also, the inhibition in test [1] is 6.9% (inactive); in test [3] it was -23.8% (inactive); in test [7], 20% (inactive); in test [8], 13.9% (inactive). For the same molecule, the inhibition of aggregation in test [2] was 5.5% (inactive). Further, the nuclei count is 112% in test [2] and 116% in test [3]. For the same molecule, in test [4], the fluorescence slope is -0.246 (inactive). For the same molecule, the NADPH fluorescence slope in test [5] was -5.1e-06 (inactive). The slope in test [6] is 0.00449 (inactive).

The term inhibition denotes the drop in the measured response relative to a control, in per cent.
